Source: PubChem BioAssay
Many of the other results were omitted from the sample, so hits are more common in it than they were.
Hedgehog inh: Hedgehog pathway signaling inhibitors, primary screen, luminescence, Shh-LIGHT2 cells, Gli-luciferase. inhibition, % (concentration not given with the values). AID 2313, 2010. Shh-LIGHT2 Gli-luciferase reporter, 30 h. 2.1% of 22,000 active;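 active = mean inhibition across valid replicates above about 65%, limit read from the data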;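 note: pathway switched on by Shh-conditioned medium diluted 1 in 25 in low serum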
BJeLR viability: BJeLR cell viability loss, primary screen, luminescence, CellTiterGlo ATP. BJeLR fibroblasts viability, 48 h; HRASV12, hTERT and SV40 LT/ST transformed. viability loss activity score, % (concentration not given with the values). 0.64% of 30,000 active. AID 2275, 2010; in the data active = viability loss activity score above about 50%;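 note: higher score means fewer live cells and less ATP luminescence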
MITF inh: inhibitors of MITF, primary screen, MITF inhibitor project, cell-based, luminescence | TRPM1 promoter luciferase, 24 h | inhibition, % (concentration not given with the values) | 0.28% of 37,000 active | AID 2240, 2010; in the data active = inhibition above about 85%;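 note: human melanocyte line stably carrying TRPM1 promoter luciferase reporter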
Active calls of the source: *; . = no result given; ! = a repeat was not active.

SMILES	Hedgehog inh	BJeLR viability	MITF inh
Cc1ccc(S(=O)(=O)Nc2ccc3c(c2)C(=O)N([C@H](C)CO)C[C@H](C)[C@@H](CN(C)Cc2ccccc2)OCCCC[C@@H](C)O3)cc1	68*	.	-11
Cn1cccc1/C=C1\CCc2ccccc2C1=O	.	73*	.
COC(=O)c1ccc(C)c(NC(=O)CN(c2cc(Cl)c(Cl)cc2Cl)S(C)(=O)=O)c1	.	.	0
Cc1cc(C(=O)N2N=C(C3CC3)CC2(O)C(F)(F)F)c2ccccc2n1 (stereo unspecified)	.	4	.
COc1cc(CO)cc(Cl)c1OCc1cccc(C(=O)O)c1	.	.	-62
CC(=O)N1CCN(c2ccc(OCC3CO[C@](Cn4ccnc4)(c4ccc(Cl)cc4Cl)O3)cc2)CC1 (stereo partly specified)	107*	16	58
C[C@@H]1C[C@H]2OCC3=CCC[C@H]([C@]1(CC(O)c1ccoc1)C(=O)O)[C@]32CO (stereo partly specified)	-22	92*	19
O=C(O)c1cccc(COc2ccc(CO)cc2Cl)c1	.	.	89*
COc1ccc2cc3c(N)nn(C(=O)CCn4c(=S)oc5ccccc54)c3nc2c1	.	5	.
C[C@H](CO)N1C[C@H](C)[C@H](CN(C)S(=O)(=O)c2ccc(F)cc2)Oc2c(NC(=O)Nc3ccc4c(c3)OCO4)cccc2C1=O	92*	1	-11
O=C(Nc1ccc(-c2nc3ccccc3[nH]2)cc1)c1ccc(-c2ccccc2)cc1	.	2	.
COc1cc([N+](=O)[O-])ccc1NC(=O)NCc1cccnc1	.	.	-14
C[C@H](CO)N1C[C@H](C)[C@H](CN(C)C(=O)Nc2cccc3ccccc23)Oc2c(NC(=O)c3ccc(-c4nccs4)cc3)cccc2C1=O	-25	5	-19
C[C@@H]1CCCCO[C@@H](CN(C)Cc2ccc3c(c2)OCO3)[C@@H](C)CN([C@H](C)CO)C(=O)c2cc(NS(=O)(=O)c3cccs3)ccc2O1	74*	.	0
CC1=C(C#N)C(c2ccccc2)C2=C(CC(c3ccccc3)CC2=O)N1 (stereo unspecified)	.	4	.
CCOc1ccc(C(=O)Nc2cccc(NC(=O)c3ccccc3)c2)cc1Br	.	3	.
c1ccc2[nH]c(-c3cscn3)nc2c1	-2	59*	-29
C[C@@H]1CN([C@@H](C)CO)C(=O)c2cccc(NC(=O)Nc3ccc4c(c3)OCO4)c2O[C@H]1CN(C)S(=O)(=O)c1ccc(F)cc1	1	-12	2
NS(=O)(=O)c1ccc(NC(=O)/C=C/c2ccccc2)cc1	.	0	.
c1ccc2[nH]c(-c3nc4ccccc4s3)nc2c1	21	101*	86*
O[C@H]1[C@H]2c3cc4c(cc3CN3CCC(=C[C@@H]1O)[C@H]23)OCO4	83*	63*	62
CCOC(=O)c1cnc(-c2ccccc2)nc1NCc1ccccc1	.	-3	.
CC(=O)Nc1cc(C(=O)c2ccc(Cl)cc2)nn(-c2ccccc2)c1=O	.	3	.
O=C(Cn1c(SCc2cccc(C(F)(F)F)c2)nc2ccncc21)NCCC1=CCCCC1	.	8	.
COc1ccc(CNC(=O)Nc2ncc([N+](=O)[O-])s2)cc1	49	10	87*
SMILES	Hedgehog inh	BJeLR viability	MITF inh
N#Cc1cc2c(OCC(O)CN3CCN(C(c4ccccc4)c4ccccc4)CC3)cccc2[nH]1 (stereo unspecified)	103*	1	99*
CCc1[nH]c(=S)c(C#N)c(-c2ccccc2)c1C(=O)OC	.	-4	.
CC1=CC2OC3[C@H](O)C[C@](C)([C@@]2(CO)CC1=O)[C@]31CO1 (stereo partly specified)	95*	37	47
COc1cc(/C=C/C(=O)N2CCC=CC2=O)cc(OC)c1OC	84*	25	62
COc1ccc2c(=O)cc(-c3ccccc3)oc2c1	-41	-7	-109
COc1ccc(NC(=O)Nc2ccc3c(c2)C(=O)N([C@H](C)CO)C[C@H](C)[C@@H](CN(C)Cc2ccc4c(c2)OCO4)OCCCC[C@@H](C)O3)cc1	7	.	-17
C[C@H]1[C@H]2OC3=C(C(=O)OC3(C)O)C(=O)[C@]1(C)[C@H]1CCCC[C@]1(O)[C@H]2O (stereo partly specified)	4	-2	-11
COc1cc(CC(CO)C(CO)Cc2cc(OC)c(O)c(-c3cc(CC(CO)C(CO)Cc4ccc(O)c(OC)c4)cc(OC)c3O)c2)ccc1O (stereo unspecified)	9	.	.
C=C1C(=O)O[C@@H]2[C@H]3O[C@]3(C)CCC=C(C)CC[C@@H]12	82*	17	93*
FC(F)(F)c1ccc(CSc2c[nH]c3ccccc23)cc1	.	2	.
CC(=O)O[C@@H]1[C@@H](O)[C@H](C)O[C@@H](Oc2c(-c3ccc(O)cc3)oc3cc(O[C@@H]4O[C@@H](C)[C@H](O)[C@@H](O)[C@H]4O)cc(O)c3c2=O)[C@@H]1O	-17	-10	4
COc1cc(S(=O)(=O)NCc2ccco2)ccc1Br	.	.	-12
C[C@H](CO)N1C[C@H](C)[C@@H](CN(C)S(=O)(=O)c2ccc(F)cc2)Oc2c(NC(=O)Nc3ccc4c(c3)OCO4)cccc2C1=O	13	-6	6
COc1ccccc1-c1coc2cc(OCc3ccc(C)cc3)ccc2c1=O	.	-3	.
Cc1cc(N(CC(=O)NC2CCCCCC2)S(C)(=O)=O)ccc1Br	.	.	-4
COc1cc2c(c(OC)c1OC)-c1cc3c(cc1C[C@H]1C(=O)OC[C@@H]1C2)OCO3	10	42	-8
O=C(NCCc1ccccc1)N1c2ccccc2Sc2ccccc21	92*	0	43
COc1cccc(-c2cc(C(F)(F)F)n3nc(C(=O)Nc4cc(C)nn4-c4ccccc4)cc3n2)c1	.	.	48
COc1ccc(CN(C)C[C@@H]2OCCCC[C@@H](C)Oc3ccc(NS(=O)(=O)c4cccs4)cc3C(=O)N([C@H](C)CO)C[C@@H]2C)cc1	.	.	0
Cc1cc(Br)ccc1NCc1ccc2c(c1)OCO2	-35	-5	-68
N#CCCn1c(-c2cncs2)nc2ccccc21	.	10	.
CCOC(=O)c1c(NC(=O)Cn2cnc3ccccc3c2=O)sc(C)c1C	.	.	-7
CCOc1ccc(C(=O)Nc2ccc(NC(=O)c3ccccc3)c(C)c2)cc1Br	96*	4	-2
COC(=O)c1ccc(C2N(Cc3ccccc3)CCN2Cc2ccccc2)cc1	.	-3	.
CCOc1ccc(NC(=O)CSc2nc3sc(C)c(C)c3c(=O)n2-c2ccc(C)cc2)cc1	.	.	-3
SMILES	Hedgehog inh	BJeLR viability	MITF inh
Nc1ncnc2c1ncn2C1OC(CO)[C@H](O)[C@@H]1S (stereo partly specified)	-8	0	-1
O=S(=O)(Nc1nc2ccccc2nc1NCCc1ccccc1)c1ccc(Cl)cc1	78*	7	47
CN1CCc2cc3c(cc2C2OC(O)c4c(ccc5c4OCO5)C21)OCO3 (stereo unspecified)	-12	-2	6
Cc1ccc(S(=O)(=O)N(C)C[C@@H]2Oc3c(NC(=O)Nc4ccc5c(c4)OCO5)cccc3C(=O)N([C@H](C)CO)C[C@@H]2C)cc1	115*	-3	-11
CC(C)CNC(=O)N1c2ccccc2Sc2ccccc21	.	9	.
CSc1sc(C#N)c2c1C(=O)CC(c1ccccc1)C2 (stereo unspecified)	86*	0	11
CC(C)(C)c1ccc(S(=O)(=O)CCSc2nc3c(cc2C#N)CCCC3)cc1	.	-1	.
